Experimental findings from PubChem BioAssay AID588511 (Johns Hopkins Ion Channel Center, 2011) are described below.

Each structure is given as a SMILES string. The whole screen tested about 310,000 compounds, of which about 3,600 (1.2%) were called active. This is one part of a sample in which actives are shown more often than they occur.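 Rule for the calls: active = ratio plate-corrected score three or more library SD toward inhibition, starting fluorescence score within five deviations; inactive = the rest.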

For this test, the target named is Anoctamin-1 (Mus musculus) (UniProt Q8BHY3). The experiment in a line: TMEM16A chloride channel inhibitors, primary screen, cell-based, HTS (AID 588511).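 For normalized B-score (activity score, 25-100; higher = stronger inhibition): score derived from kinetic fluorescence span divided by baseline fluorescence per well.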 The conditions noted are these: HEK293 TMEM16A/YFP iodide influx fluorescence, ionomycin; at 10 µM.
Chain of Anoctamin-1 (Mus musculus) (Q8BHY3 whole entry, looked up): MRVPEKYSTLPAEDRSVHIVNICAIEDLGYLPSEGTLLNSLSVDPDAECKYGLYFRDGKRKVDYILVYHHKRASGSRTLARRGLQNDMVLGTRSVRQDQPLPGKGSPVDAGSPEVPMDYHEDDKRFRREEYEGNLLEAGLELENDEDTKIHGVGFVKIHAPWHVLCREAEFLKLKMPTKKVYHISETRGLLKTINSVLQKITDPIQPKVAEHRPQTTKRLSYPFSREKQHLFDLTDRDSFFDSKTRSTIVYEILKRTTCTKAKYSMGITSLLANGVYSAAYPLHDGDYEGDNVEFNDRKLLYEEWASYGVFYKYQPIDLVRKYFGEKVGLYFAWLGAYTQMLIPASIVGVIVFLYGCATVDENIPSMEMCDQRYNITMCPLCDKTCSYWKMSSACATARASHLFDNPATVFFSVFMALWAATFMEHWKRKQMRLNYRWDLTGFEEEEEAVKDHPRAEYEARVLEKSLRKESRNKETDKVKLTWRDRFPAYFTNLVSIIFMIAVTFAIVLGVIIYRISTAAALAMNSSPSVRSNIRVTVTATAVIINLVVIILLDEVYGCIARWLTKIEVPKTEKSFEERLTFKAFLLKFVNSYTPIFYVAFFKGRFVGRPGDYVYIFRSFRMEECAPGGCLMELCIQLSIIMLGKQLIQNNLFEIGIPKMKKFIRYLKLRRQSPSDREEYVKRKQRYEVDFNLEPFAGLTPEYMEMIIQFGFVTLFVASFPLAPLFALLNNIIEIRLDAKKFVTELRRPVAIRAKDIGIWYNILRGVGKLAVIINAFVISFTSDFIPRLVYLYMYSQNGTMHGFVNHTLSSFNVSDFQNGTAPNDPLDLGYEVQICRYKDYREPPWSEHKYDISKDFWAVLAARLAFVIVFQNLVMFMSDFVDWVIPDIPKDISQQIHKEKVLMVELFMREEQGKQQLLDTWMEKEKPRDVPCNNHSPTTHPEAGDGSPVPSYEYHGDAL
For the compound `Cc1cc2c(cc1S(=O)(=O)CCC(=O)NCc1ccccc1)OCC(=O)N2`, the normalized B-score (activity score, 25-100; higher = stronger inhibition) result is “inactive”.
With `Cc1n[nH]c(=O)n1-c1ccc(Oc2ccccc2)cc1` the entry was “inactive”; with `Cc1nn(-c2ccc([N+](=O)[O-])cc2)c(N)c1-c1ccccc1`, “inactive”.
With `CCCCOc1ccc(-c2ncc(C(=O)OCC)c(N)n2)cc1` the entry was “inactive”; with `Cc1ccc(CNC(=O)C2CCCN2S(=O)(=O)c2ccc3c(c2)C(C)(C)C(=O)N3C)cc1` (configuration not stated), “inactive”.
The result for `CC(=O)c1ccccc1OCc1ccc(C(=O)c2ccccc2)cc1` reads 25 (active).
As to `O=[N+]([O-])C(=c1ccc2c(c1)N1C3=C(CCCC3)CC3CCCCC31N=2)[N+](=O)[O-]` (configuration not stated), the normalized B-score (activity score, 25-100; higher = stronger inhibition) entry is “inactive”.
Consider `CC(=O)NC1C(Oc2ccc(C=O)cc2)OC(COC(C)=O)C(OC(C)=O)C1OC(C)=O` (configuration not stated), for which the normalized B-score (activity score, 25-100; higher = stronger inhibition) entry was “inactive”.
Take `FC(F)(F)c1cccc(NC(=S)Nc2cccc(Cl)c2)c1`: the normalized B-score (activity score, 25-100; higher = stronger inhibition) was 100 (active).
The result for `O=C(CSc1nnnn1-c1ccc(O)cc1)c1ccc(F)cc1` reads “inactive”; that for `C#CCO[C@@H]1C[C@H](n2cnc3c(=O)[nH]c(NC(=O)C(C)C)nc32)O[C@@H]1CO`, “inactive”.
The result for `COCCCN1C(=O)c2ccc(C(=O)OCC(=O)NCc3ccccc3OC)cc2C1=O` reads “inactive”.
Take `CCOc1ccc(/C=C/C(=O)OCC(=O)c2ccccc2OC)cc1OC`: the normalized B-score (activity score, 25-100; higher = stronger inhibition) result was “inactive”.
With `COc1ccc(Nc2nc(N)nc(CSC(=S)N3CCC(C)CC3)n2)cc1`, the normalized B-score (activity score, 25-100; higher = stronger inhibition) result was “inactive”.
The result for `CCn1nccc1C(=O)Nc1ccc(Cl)c(Cl)c1` reads “inactive”; that for `CCOC(=O)N1CC=C2C(C#N)=C(N)C(C#N)(C#N)[C@H](c3cccs3)[C@H]2C1`, 25 (active).
On to `O=C(Nc1ccc(Cl)cc1)/C(=C1\CCCN1)[N+](=O)[O-]`, for which the normalized B-score (activity score, 25-100; higher = stronger inhibition) result was “inactive”.
The result for `CCCOn1c(-n2nc(C)cc2C)nc2ccccc2c1=O` reads “inactive”; that for `CCn1ccnc1CN(C)C(=O)c1cc(COc2ccc(-n3cncn3)cc2)on1`, “inactive”.
As to `CCOC(=O)c1ccc(NC(=O)c2cccnc2)cc1`, the normalized B-score (activity score, 25-100; higher = stronger inhibition) entry is “inactive”.
With `COc1ccc(Cl)cc1NC(=O)CCS(=O)(=O)c1cc2c(cc1C)NC(=O)CO2` the figure was 100 (active); with `CCOC(=O)N1CCN(C(=O)c2ccc3nc4cc(Cl)ccc4c(=O)n3c2)CC1`, “inactive”; with `O=C(O)Cc1csc(NC(=O)CSc2nnnn2-c2ccc(O)cc2)n1`, “inactive”.
The result for `NC(=O)c1ccc(Nc2ccc3c(c2)CCC3)c([N+](=O)[O-])c1` reads “inactive”; that for `CC1=NN(c2cccc(Cl)c2)C(=O)C12CC(C)=C(C)CS2` (configuration not stated), 100 (active); that for `CN(C)c1ccc(/C=C2\NC(=S)N(Cc3ccccc3)C2=O)cc1`, “inactive”.
With `Cc1ccccc1CSc1nnc(CCCCCNC(=O)OC(C)(C)C)o1`, the normalized B-score (activity score, 25-100; higher = stronger inhibition) was 100 (active).
With `O=C(c1ccc(=O)oc1)N1CCC(C(O)(c2ccccc2)c2ccccc2)CC1` the entry was “inactive”.
For the compound `O=C(CCCN1C(=O)/C(=C\c2ccccc2)SC1=S)Nc1ccccc1O`, the normalized B-score (activity score, 25-100; higher = stronger inhibition) result is “inactive”.
`O=c1[nH]c(SCc2ccccc2)nnc1-c1ccccc1`: the normalized B-score (activity score, 25-100; higher = stronger inhibition) result was “inactive”.
The result for `CC1=CC2=NC(=O)/C(=C/c3coc4ccccc4c3=O)C(=N)N2O1` reads “inactive”.
In the case of `O=C(Nc1ccc(S(=O)(=O)N2CCCCC2)cc1)C1CC(=O)N(c2ccc(F)cc2)C1` (configuration not stated), the normalized B-score (activity score, 25-100; higher = stronger inhibition) entry is “inactive”.
Turning to `CCNc1nc(-c2cc3ccccc3o2)cs1`, the normalized B-score (activity score, 25-100; higher = stronger inhibition) result was “inactive”.
With `O=C(Cn1cnc2ccccc2c1=O)Nc1cccc(S(=O)(=O)N2CCCCC2)c1` the entry was “inactive”; with `Cc1nnc(SCCCCSc2nnc(C)c(=O)[nH]2)[nH]c1=O`, “inactive”.
As for `COc1ccc(N2C(=O)C(CC(=O)Nc3ccc(F)cc3)N(CCc3cccs3)C2=O)cc1` (configuration not stated), the normalized B-score (activity score, 25-100; higher = stronger inhibition) result is “inactive”.
Turning to `Cc1ccccc1C(=O)N1CCC(C(=O)Oc2ccc(C#N)cc2)CC1`, the normalized B-score (activity score, 25-100; higher = stronger inhibition) result was “inactive”.
With `Cc1occc(=O)c1OCc1ccc(F)cc1` the entry was “inactive”; with `CC1(C)O[C@@H]2CC3C4C[C@H](F)C5=CC(=O)C=CC5(C)C4C(O)CC3(C)[C@]2(C(=O)CO)O1` (some centres not stated), “inactive”; with `CCC(C(=O)NCCC(C)C)N(Cc1ccccc1Cl)C(=O)c1snc(C(N)=O)c1N` (configuration not stated), “inactive”.
The result for `CCCC(=O)Nc1ccccc1N1CCN(C(=O)c2ccccc2)CC1` reads 25 (active); that for `O=C(NCCC1CCCCN1S(=O)(=O)c1ccccc1)C(=O)NCC1CCCO1` (configuration not stated), “inactive”; that for `O=C(NCCc1c[nH]c2ccc(Cl)cc12)c1ccc([N+](=O)[O-])cc1`, “inactive”.
With `Cc1cc(C)c2c(-n3cccc3)c(C(=O)NNS(=O)(=O)c3ccc(F)cc3)sc2n1` the entry was “inactive”.
Regarding `CCn1cc(CN2CCC(C(=O)Nc3cccc(-c4cccc(Cl)c4)c3)CC2)cn1`, the normalized B-score (activity score, 25-100; higher = stronger inhibition) entry is “inactive”.
With `COc1ccc(C(C#N)N2N=C(C)CC2(C)C)cc1` (configuration not stated) the entry was “inactive”; with `COC(C[C@@H]1O[C@@H]1C(=O)[C@H](C)OCc1ccccc1)OC`, “inactive”; with `COc1cccc(/C=C/C(=O)Nc2ccc3c(c2)OCCO3)c1`, “inactive”.
The result for `CCC(CC)C(=O)Nc1c2c(nn1-c1ccc(C)cc1)CS(=O)(=O)C2` reads “inactive”; that for `Cc1cccc(-c2c(NC(=O)c3ccco3)oc3ccc(Cl)cc3c2=O)c1`, “inactive”; that for `Cc1ccc(C)c(N2CCN(C(=O)CCCCn3c(=O)[nH]c4ccccc4c3=O)CC2)c1`, 25 (active).
With `CCc1ccc[n+](-c2nc([O-])sc2C=O)c1`, the normalized B-score (activity score, 25-100; higher = stronger inhibition) entry is “inactive”.
Take `CCOC(=O)N1CCN(C(=O)c2ccc3c(c2)N(Cc2ccc(C)cc2)CCS3)CC1`: the normalized B-score (activity score, 25-100; higher = stronger inhibition) is 25 (active).
With `CC(Oc1ccc(Cl)cc1)c1ccnn1S(C)(=O)=O` (configuration not stated) the entry was “inactive”; with `CC1=C(C(=O)NC2CC(C)(C)Cc3c2cnn3-c2ccc(C)cc2)OCCO1` (configuration not stated), “inactive”.
With `Cc1ccc(OCc2nc3ccccc3n2C)cc1` the entry was “inactive”; with `Cc1ccccc1NC(=O)NCC1CCN(Cc2cccc(Cl)c2)CC1`, “inactive”; with `Cc1ccc(NC(=O)C(=O)NCc2ccc(/C=N/NC(=O)c3c(C)nc4cc(C)ccn34)o2)cc1`, “inactive”.
The result for `CC1=C/C(=N\OS(=O)(=O)c2ccccc2)C=CC1=O` reads 25 (active); that for `Cc1cc(C)n(CC(=O)Nc2ccc([N+](=O)[O-])cc2)n1`, “inactive”.
Turning to `CN(C)CCCN(C(=O)c1ccc(S(=O)(=O)N2CCCc3ccccc32)cc1)c1nc2ccc(F)cc2s1`, the normalized B-score (activity score, 25-100; higher = stronger inhibition) entry was “inactive”.
The result for `Fc1cc(F)c2nc(Nc3nc4c(F)cccc4s3)sc2c1` reads 100 (active); that for `Cc1ccc(-c2noc(CSc3nnc(-c4cccs4)n3C)n2)cc1`, “inactive”.
The result for `COc1ccc(/C(C)=N\NC(=O)c2ccc(-c3ccccc3)cc2)c(F)c1` reads “inactive”; that for `COc1ccc(S(=O)(=O)NCCCCOc2ccc(Cl)cc2)cc1`, 25 (active).
Turning to `CCN(CC)S(=O)(=O)c1ccc(Cl)c(NC(=O)c2ccncc2)c1`, the normalized B-score (activity score, 25-100; higher = stronger inhibition) entry is “inactive”.
Take `CO/N=C/CC(=O)c1ccc(OC)cc1`: the normalized B-score (activity score, 25-100; higher = stronger inhibition) entry was “inactive”.
The result for `S=C(NCC1CCCO1)N1CCN(c2ccc(Cl)c(Cl)c2)CC1` (configuration not stated) reads 100 (active).
As to `O=S(=O)(NCc1ccc(Cl)cc1Cl)c1cccs1`, the normalized B-score (activity score, 25-100; higher = stronger inhibition) entry was “inactive”.
With `COc1ccc(C(C#N)(CC(=O)O)c2cnccn2)cc1OC` (configuration not stated) the entry was “inactive”; with `COc1ccc(-c2csc(NC(=O)COC(=O)Cc3ccc(Cl)cc3Cl)n2)cc1`, “inactive”.
Take `Cc1cc2c(cc1C)N(Cc1ccccc1)C1=NCCCN12`: the normalized B-score (activity score, 25-100; higher = stronger inhibition) entry is “inactive”.
On to `COc1ccccc1-n1c(SCC(=O)Nc2cccc(C(=O)O)c2)nnc1-c1ccccc1O`, for which the normalized B-score (activity score, 25-100; higher = stronger inhibition) entry is “inactive”.
With `CN(C)C(=O)CCC(=O)N1CCCCC1C(=O)Nc1ccc(Oc2ccccc2F)cc1` (configuration not stated) the entry was “inactive”; with `C#CCOCCOCCOCCNc1nc(N2CCN(C(=O)CCCCCCCCCCNC(=O)[C@H](CCCCN)n3cc(C)nn3)CC2)nc(N2CCN(C(=O)CCCCCCCCCCNC(=O)[C@H](CO)n3cc(CCCSC)nn3)CC2)n1`, 100 (active); with `COC(=O)c1c(C)c(C)nc(N)c1C#N`, “inactive”.
In the case of `CCOC(=O)Cc1csc(NC(=O)CSc2nnc(-c3cccnc3)n2Cc2ccco2)n1`, the normalized B-score (activity score, 25-100; higher = stronger inhibition) was 100 (active).
With `Cc1ccccc1NC(=O)CNc1ccccc1N1CCCCC1` the entry was “inactive”; with `O=S(=O)(NC1CC2CCC1C2)c1ccc(Cl)cc1` (configuration not stated), “inactive”.
Consider `CCNC(=O)c1ccc(OCC(=O)Nc2ccc(F)cc2)c(OC)c1`, for which the normalized B-score (activity score, 25-100; higher = stronger inhibition) result was “inactive”.
For `O=C(CN1C(=O)S/C(=C\c2ccccc2F)C1=O)NCCCn1ccnc1`, the normalized B-score (activity score, 25-100; higher = stronger inhibition) result was “inactive”.
The result for `CCCCn1c(N)c(N(CC(C)C)C(=O)CN(C)S(=O)(=O)c2ccc(F)cc2)c(=O)[nH]c1=O` reads “inactive”.
On to `S=C(NCc1cccs1)Nc1ccc(Cl)cc1`, for which the normalized B-score (activity score, 25-100; higher = stronger inhibition) was 25 (active).
With `CN(CC(=O)NCCc1ccccc1)S(=O)(=O)c1cnc[nH]1` the entry was “inactive”.
On to `CSc1nnc2c(n1)OC(c1ccsc1)N(C(C)=O)c1ccccc1-2` (configuration not stated), for which the normalized B-score (activity score, 25-100; higher = stronger inhibition) was 100 (active).
Turning to `CC(=O)N(C1=C(Cl)C(=O)c2ccccc2C1=O)c1ccc(C(=O)O)cc1`, the normalized B-score (activity score, 25-100; higher = stronger inhibition) was 100 (active).
With `CC1CCN(C(=O)c2ccc(CSc3ccc(Cl)cc3)cc2)CC1`, the normalized B-score (activity score, 25-100; higher = stronger inhibition) is 25 (active).
Consider `CCC(=O)N1CCCc2ccccc21`, for which the normalized B-score (activity score, 25-100; higher = stronger inhibition) result is “inactive”.
The result for `Cc1ccc(SCC(=O)Nc2ccc3c(c2)OCCO3)cc1` reads “inactive”.
With `CN(C)/N=C/c1cc(Cl)cc([N+](=O)[O-])c1O` the entry was “inactive”; with `COc1cccc(-c2nnc(NC(=O)c3ccc(S(=O)(=O)N(CC(C)C)CC(C)C)cc3)o2)c1`, 100 (active).
With `CN(Cc1ccccc1)C(=O)CCc1ccccc1` the entry was “inactive”; with `O=C(O)C1=NN(c2c(F)c(F)cc(F)c2F)C(=O)CC1`, “inactive”; with `O=C(Nc1ccnn1C1CCN(C/C=C/c2ccc(F)cc2)CC1)C1CCCC1`, “inactive”.
Consider `COc1ccccc1NC(=O)CCCc1c[nH]c2ccccc12`, for which the normalized B-score (activity score, 25-100; higher = stronger inhibition) result is “inactive”.
The result for `COCCCNC(=O)C1CCN(c2ccc(N3CCOCC3)nn2)CC1` reads “inactive”.
For `NC(=O)c1c(Nc2nc3c(F)cccc3s2)sc2c1CCCC2`, the normalized B-score (activity score, 25-100; higher = stronger inhibition) was 25 (active).
The result for `CC(C(=O)Nc1ccccc1-c1ccccc1)N1CCOCC1` (configuration not stated) reads “inactive”.
Regarding `O=C(NCc1cccnc1)c1ccccc1NC(=O)c1c(F)cccc1F`, the normalized B-score (activity score, 25-100; higher = stronger inhibition) entry is “inactive”.
The result for `COc1cc(OC)cc(C(=O)NNC(=O)CNC(=O)c2ccc(Br)o2)c1` reads “inactive”; that for `Cc1cc(N=Nc2ccc3ccccc3c2)ccc1O`, “inactive”.
For `CC1CN(C(=S)Nc2cccc(F)c2)CC(C)O1` (configuration not stated), the normalized B-score (activity score, 25-100; higher = stronger inhibition) result was “inactive”.
